Laboratory results reported in PubChem BioAssay AID1159580 (chemical genetic matrix, 2015).
Several values for one entry are separate records, joined by “and”; a condition that tells them apart may be missing. Equal values may be shown once. The campaign covered roughly 5,500 compounds. About 2,000 (36%) were called active. Another 18% or so got no clear call; they are omitted. Rule as the data show it: active = normalized growth mostly below about 0.91 (no sharp cut-off); inconclusive = no clear call, values can overlap the other calls; inactive = mostly above about 0.92. The list shows a part of the results.

Assay: chemical genetic growth profiling, strain panel (AID 1159580);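 also: tested at 20 µM; growth read once vehicle control cultures reached saturation at 30 °C; 1 = growth at the plate median or of vehicle wells; lower values mean less growth of the strain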
Conditions: S. cerevisiae deletion strains, growth OD

Measured: normalized growth

OCC(O)C(O)C(O)CO (stereo unspecified)
inactive: locus YAL021C, strain ccr4, stronger effect = lower value 1.01 | locus YAL026C, strain drs2, stronger effect = lower value 1.02 and 1.01 | locus YAL030W, strain snc1, stronger effect = lower value 1.03 and 0.992 | locus YBL061C, strain skt5, stronger effect = lower value 1.02 and 0.994 | locus YBR009C, strain hhf1, stronger effect = lower value 1.02 and 0.989 | locus YBR021W, strain FUR4, stronger effect = lower value 1.07 | locus YBR023C, strain chs3, stronger effect = lower value 1.03 and 0.999 | locus YBR171W, strain sec66, stronger effect = lower value 1.06 and 0.99 | locus YBR229C, strain ROT2, stronger effect = lower value 0.964 | locus YBR231C, strain swc5, stronger effect = lower value 1.03 and 0.994 | locus YBR279W, strain paf1, stronger effect = lower value 1.01 and 0.998 | locus YCL011C, strain gbp2, stronger effect = lower value 1.03 and 1.01 | locus YCL016C, strain dcc1, stronger effect = lower value 1.03 and 0.99 | locus YCL029C, strain bik1, stronger effect = lower value 0.985 | locus YCL061C, strain MRC1, stronger effect = lower value 1.03 | locus YCL069W, strain vba3, stronger effect = lower value 1.03 and 0.994 | locus YCR088W, strain abp1, stronger effect = lower value 1.02 and 0.991 | locus YDL005C, strain med2, stronger effect = lower value 1.03 and 0.984 | locus YDL035C, strain GPR1, stronger effect = lower value 1.04 | locus YDL040C, strain nat1, stronger effect = lower value 1.02 and 1 | locus YDL074C, strain BRE1, stronger effect = lower value 1.12 | locus YDL101C, strain DUN1, stronger effect = lower value 0.996 | locus YDL134C, strain PPH21, stronger effect = lower value 1.01 | locus YDL185W, strain tfp1, stronger effect = lower value 0.982 | locus YDL192W, strain arf1, stronger effect = lower value 1.02 | locus YDR001C, strain nth1, stronger effect = lower value 1.02 | locus YDR069C, strain doa4, stronger effect = lower value 1.02 and 0.976 | locus YDR101C, strain arx1, stronger effect = lower value 1.05 | locus YDR137W, strain rgp1, stronger effect = lower value 1.09 and 0.983 | locus YDR159W, strain sac3, stronger effect = lower value 1.03 and 1 | locus YDR162C, strain NBP2, stronger effect = lower value 0.971 | locus YDR195W, strain ref2 1.04 and 0.983 | locus YDR297W, strain sur2, stronger effect = lower value 1.02 and 1.01 | locus YDR318W, strain mcm21, stronger effect = lower value 0.992 | locus YDR334W, strain swr1, stronger effect = lower value 1.02 and 1 | locus YDR335W, strain msn5, stronger effect = lower value 1.02 and 0.999 | locus YDR388W, stronger effect = lower value 0.995 | locus YDR392W, strain spt3, stronger effect = lower value 1.02 and 0.998 | locus YDR502C, strain sam2, stronger effect = lower value 0.995 | locus YEL003W, strain gim4, stronger effect = lower value 1.03 and 1 | locus YEL037C, strain rad23, stronger effect = lower value 1.01 and 1 | locus YEL061C, strain CIN8 (second series), stronger effect = lower value 1.03 and 0.998 | locus YEL061C, strain CIN8, stronger effect = lower value 1.01 | locus YER015W, strain faa2, stronger effect = lower value 1.02 and 1 | locus YER016W, strain bim1, stronger effect = lower value 1.03 and 0.982 | locus YER110C, stronger effect = lower value 0.983 | locus YER111C, strain swi4, stronger effect = lower value 1.05 and 0.999 | locus YER155C, strain BEM2 (second series), stronger effect = lower value 1.05 and 0.987 | locus YER155C, strain BEM2, stronger effect = lower value 1 | locus YER167W, strain BCK2, stronger effect = lower value 1.01 | locus YFR010W, strain ubp6, stronger effect = lower value 1.02 and 1 | locus YGL078C, strain dbp3, stronger effect = lower value 1.01 | locus YGL086W, strain mad1, stronger effect = lower value 1.05 | locus YGL167C, strain pmr1, stronger effect = lower value 1.04 and 1 | locus YGL173C, strain kem1, stronger effect = lower value 1.03 and 0.996 | locus YGL227W, strain vid30, stronger effect = lower value 1.02 and 0.98 | locus YGL240W, strain doc1, stronger effect = lower value 1.03 and 1.01 | locus YGL248W, strain PDE1, stronger effect = lower value 0.999 | locus YGL253W, strain hxk2, stronger effect = lower value 1.02 and 1.01 | locus YGR135W, strain pre9, stronger effect = lower value 0.984 | locus YGR229C, strain SMI1, stronger effect = lower value 1.04 | locus YGR252W, strain gcn5, stronger effect = lower value 1.06 | locus YHR013C, strain ard1, stronger effect = lower value 1.04 and 0.994 | locus YHR027C, strain rpn1, stronger effect = lower value 1.03 and 0.991 | locus YHR030C, strain SLT2, stronger effect = lower value 1.03 and 1.02 | locus YHR079C, strain IRE1 (second series), stronger effect = lower value 0.994 | locus YHR079C, strain IRE1, stronger effect = lower value 1.02 and 1.05 | locus YHR094C, strain hxt1, stronger effect = lower value 0.982 | locus YHR129C, strain ARP1, stronger effect = lower value 1.02 | locus YHR142W, strain chs7, stronger effect = lower value 1.04 and 1.02 | locus YHR200W, strain rpn10, stronger effect = lower value 1 | locus YIL066C, strain RNR3, stronger effect = lower value 1.02 | locus YIL073C, strain SPO22, stronger effect = lower value 1.07 | locus YIL125W, strain kgd1, stronger effect = lower value 0.997 | locus YIR030C, strain dcg1, stronger effect = lower value 1 | locus YJL092W, strain hpr5, stronger effect = lower value 1.03 and 1 | locus YJL095W, strain BCK1 (second series), stronger effect = lower value 1.01 and 0.999 | locus YJL095W, strain BCK1, stronger effect = lower value 1.04 and 1.03 | locus YJL115W, strain asf1, stronger effect = lower value 1.04 and 0.983 | locus YJL129C, strain trk1, stronger effect = lower value 1.05 and 0.992 | locus YJL134W, strain LCB3, stronger effect = lower value 0.993 | locus YJL154C, strain vps35, stronger effect = lower value 1.02 and 0.991 | locus YJL164C, strain tpk1, stronger effect = lower value 1.03 and 0.996 | locus YJL166W, strain qcr8, stronger effect = lower value 1.03 and 1.01 | locus YJL168C, strain set2, stronger effect = lower value 0.998 | locus YJL187C, strain SWE1 (second series), stronger effect = lower value 0.995 | locus YJL187C, strain SWE1, stronger effect = lower value 1.04 and 0.996 | locus YJR043C, strain POL32, stronger effect = lower value 1.05 | locus YJR066W, strain TOR1, stronger effect = lower value 0.962 and 0.981 | locus YKL009W, strain mrt4, stronger effect = lower value 1.06 | locus YKL068W, stronger effect = lower value 0.987 | locus YKL085W, strain MDH1 (second series), stronger effect = lower value 1.01 | locus YKL085W, strain MDH1, stronger effect = lower value 1.01 | locus YKL160W, strain elf1, stronger effect = lower value 1.02 and 0.994 | locus YKL190W, strain CNB1, stronger effect = lower value 0.996 | locus YKR001C, strain vps1, stronger effect = lower value 1.02 | locus YKR026C, strain gcn3, stronger effect = lower value 1.03 and 0.989 | locus YKR091W, strain srl3, stronger effect = lower value 1.02 and 0.991 | locus YLL001W, strain dnm1, stronger effect = lower value 1.03 and 1 | locus YLL026W, stronger effect = lower value 1.03 and 0.991 | locus YLL041C, strain sdh2, stronger effect = lower value 1.02 and 0.993 | locus YLR027C, strain aat2, stronger effect = lower value 1.03 and 0.975 | locus YLR039C, strain RIC1, stronger effect = lower value 1.07 | locus YLR058C, strain SHM2, stronger effect = lower value 1 | locus YLR102C, strain apc9, stronger effect = lower value 0.992 | locus YLR113W, strain HOG1, stronger effect = lower value 1.02 and 1.06 | locus YLR221C, strain rsa3, stronger effect = lower value 1.03 and 0.996 | locus YLR258W, strain gsy2, stronger effect = lower value 1.01 and 1 | locus YLR262C, strain YPT6 (second series), stronger effect = lower value 1.05 and 1.02 | locus YLR262C, strain YPT6, stronger effect = lower value 1.02 | locus YLR268W, strain sec22, stronger effect = lower value 1.03 | locus YLR320W, strain mms22, stronger effect = lower value 1.03 and 1.01 | locus YLR330W, strain CHS5, stronger effect = lower value 1.01 | locus YLR342W, strain FKS1 (second series), stronger effect = lower value 1.16 | locus YLR342W, strain FKS1, stronger effect = lower value 1.03 and 0.995 | locus YLR357W, strain rsc2, stronger effect = lower value 1.06 and 0.993 | locus YLR370C, strain arc18, stronger effect = lower value 1.02 and 0.986 | locus YLR371W, strain rom2, stronger effect = lower value 1 | locus YLR384C, strain iki3, stronger effect = lower value 1.03 and 0.966 | locus YLR418C, strain cdc73, stronger effect = lower value 1.05 | locus YML016C, strain PPZ1, stronger effect = lower value 1 | locus YML032C, strain rad52, stronger effect = lower value 0.996 | locus YML120C, strain ndi1, stronger effect = lower value 1.03 and 1 | locus YML124C, strain tub3, stronger effect = lower value 0.99 | locus YMR058W, strain fet3, stronger effect = lower value 1.02 and 1 | locus YMR078C, strain ctf18, stronger effect = lower value 0.998 | locus YMR125W, strain sto1, stronger effect = lower value 1.02 and 1 | locus YMR129W, stronger effect = lower value 1.03 and 0.992 | locus YMR205C, strain PFK2, stronger effect = lower value 1.05 and 0.988 | locus YMR223W, strain ubp8, stronger effect = lower value 1 | locus YMR231W, strain pep5, stronger effect = lower value 1.01 | locus YMR263W, strain SAP30, stronger effect = lower value 1.01 | locus YMR307W, strain GAS1, stronger effect = lower value 1.2 | locus YNL067W, strain RPL9B, stronger effect = lower value 0.991 | locus YNL071W, strain lat1, stronger effect = lower value 1.02 and 1.01 | locus YNL128W, strain TEP1, stronger effect = lower value 1.02 | locus YNL183C, strain NPR1, stronger effect = lower value 0.969 and 0.984 | locus YNL209W, strain ssb2, stronger effect = lower value 1.01 and 0.988 | locus YNL233W, strain BNI4, stronger effect = lower value 1.02 | locus YNL248C, strain rpa49, stronger effect = lower value 1.03 and 1.02 | locus YNL250W, strain rad50, stronger effect = lower value 1 | locus YNL271C, strain bni1, stronger effect = lower value 1.01 | locus YNL298W, strain CLA4, stronger effect = lower value 1.02 | locus YNL307C, strain MCK1, stronger effect = lower value 0.997 | locus YNL322C, strain KRE1 (second series), stronger effect = lower value 1.03 and 0.99 | locus YNL322C, strain KRE1, stronger effect = lower value 1.01 | locus YNR049C, strain mso1, stronger effect = lower value 1.02 and 0.994 | locus YNR052C, strain pop2, stronger effect = lower value 1.01 | locus YOL012C, strain htz1 0.9 | locus YOL147C, strain pex11, stronger effect = lower value 0.994 | locus YOR001W, strain rrp6, stronger effect = lower value 1.01 and 0.998 | locus YOR061W, strain CKA2, stronger effect = lower value 0.989 | locus YOR069W, strain VPS5, stronger effect = lower value 1.01 | locus YOR070C, strain gyp1, stronger effect = lower value 1.01 and 0.994 | locus YOR080W, strain dia2, stronger effect = lower value 1.03 and 0.985 | locus YOR083W, strain WHI5, stronger effect = lower value 1.01 and 0.997 | locus YOR106W, strain vam3, stronger effect = lower value 1.05 and 0.998 | locus YOR136W, strain idh2, stronger effect = lower value 0.992 | locus YOR144C, strain elg1, stronger effect = lower value 0.989 | locus YOR184W, strain ser1, stronger effect = lower value 1 | locus YOR231W, strain MKK1, stronger effect = lower value 1.03 and 1.05 | locus YOR265W, strain rbl2, stronger effect = lower value 1.03 and 0.995 | locus YOR270C, strain vph1, stronger effect = lower value 1.09 and 1.04 | locus YOR290C, strain snf2, stronger effect = lower value 1.04 and 0.997 | locus YOR316C, strain cot1, stronger effect = lower value 0.989 | locus YPL051W, strain arl3, stronger effect = lower value 1.02 and 0.975 | locus YPL078C, strain atp4, stronger effect = lower value 1.02 and 0.992 | locus YPL106C, strain sse1, stronger effect = lower value 1.03 and 0.946 | locus YPL240C, strain hsp82, stronger effect = lower value 1.02 and 0.997 | locus YPL241C, strain CIN2, stronger effect = lower value 0.997 | locus YPL256C, strain CLN2, stronger effect = lower value 0.996 and 1.06 | locus YPR119W, strain clb2, stronger effect = lower value 1 | locus YPR141C, strain kar3, stronger effect = lower value 0.992 | locus YPR163C, strain tif3, stronger effect = lower value 0.995 | locus YPR167C, strain met16, stronger effect = lower value 1 | strain wtn01, stronger effect = lower value 1.04
